Our source for the growth values is PubChem BioAssay (NCI).

What all share (assay): NCI-60 one-dose screen, 48 h (100 = growth as untreated, 0 = no growth, -100 = all killed)
Common to all, as to conditions: 10 µM unless noted

The test system of assay [1] is SR leukemia.
Assay [2] has as its system RPMI-8226 leukemia.
Assay [3] has as its system OVCAR-8 ovarian.
In assay [4] the test system is OVCAR-5 ovarian.
In assay [5] the test system is OVCAR-4 ovarian.
The test system of assay [6] is SK-OV-3 ovarian.
Assay [7] deals with IGROV1 ovarian.
The test system of assay [8] is OVCAR-3 ovarian.
Assay [9] has as its system HS 578T breast.
The subject of assay [10] is NCI/ADR-RES ovarian.
The test system of assay [11] is T-47D breast.
The subject of assay [12] is BT-549 breast.
Assay [13] concerns MDA-MB-435 melanoma.
In assay [14] the test system is SW-620 colon.
The test system of assay [15] is MCF7 breast.
Assay [16] has as its system HCT-116 colon.
In assay [17] the test system is HCC-2998 colon.
Assay [18] concerns KM12 colon.

Values joined by “and” are separate entries in the source; they are usually repeats but may differ in a detail not shown here. Identical values can stand only once. This is part of a sample that, as a whole, favours compounds with a hit. Of some 83,000 tested, about 20% had one in any assay.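 The endpoint reported here, percent growth, reads 100 for growth as untreated, 0 for no net growth and -100 for all cells dead.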 Active and inactive are the calls of the source. The calls were made as follows: active = growth percent below 10; inactive = the rest.

As for `COC(=O)N/N=C/c1c[n+]([O-])c2ccccc2[n+]1[O-]`, the growth in assay [1] was 93.4% (inactive); in assay [2], 94.3% (inactive); in assay [3], 90.8% (inactive); in [4], 108% (inactive); in assay [5], 103% (inactive); in assay [6], 29.9% (inactive). The growth in assay [7] is 102% (inactive); in [8] it was 111% (inactive); in assay [9], 126% (inactive); in assay [10] it was 102% (inactive); in assay [11], 20.4% (inactive); in assay [12], 108% (inactive). In addition, the growth is 96.4% (inactive) in assay [13]; 103% (inactive) in assay [14]; 93.6% (inactive) in assay [15]; 104% (inactive) in assay [16]; 104% (inactive) in [17]; 103% (inactive) in assay [18].

For the compound `OCCN1CCN(c2cc(-c3cccc(OC(F)(F)F)c3)nc3ccc(N4CCCC4)cc23)CC1`, the growth in assay [1] is 3.39% (active); in [2], 43.1% (inactive); in assay [3], 54.3% (inactive); in [4] it was 69.4% (inactive); in assay [5], 54.9% (inactive); in assay [6], 74.5% (inactive). Besides, the growth in assay [7] is 36.9% (inactive); in assay [8] it was 46.7% (inactive); in assay [9], 53.9% (inactive); in [10] it was 48.5% (inactive); in assay [11], 32.2% (inactive); in assay [12], 80.5% (inactive). The growth in assay [13] was 29.7% (inactive); in [14] it was 2.96% (active); in assay [15], 17.5% (inactive); in [16], 15.6% (inactive); in [17], 22.9% (inactive); in assay [18] it was 23.4% (inactive).

In the case of `O=c1c2c([nH]c3ccccc13)CCCC2`, the growth is 87.9% (inactive) and 10.9% (inactive) in assay [1]; 87.2% (inactive) and 38.6% (inactive) in assay [2]; 99.8% (inactive) and 40.5% (inactive) in assay [3]; 91.3% (inactive) and 78.2% (inactive) in assay [4]; 100% (inactive) and 68.5% (inactive) in assay [5]; 104% (inactive) and 44.2% (inactive) in [6]. Further, the growth was 111% (inactive) and 44.1% (inactive) in assay [7]; 118% (inactive) and -8.45% (active) in [8]; 98.2% (inactive) and 72.4% (inactive) in assay [9]; 104% (inactive) and 22.2% (inactive) in [10]; 105% (inactive) and 55.5% (inactive) in assay [11]; 106% (inactive) and 59% (inactive) in assay [12]. In addition, the growth in assay [13] is 103% (inactive) and -56.9% (active); in assay [14] it was 92.6% (inactive) and 16.1% (inactive); in [15], 88.7% (inactive) and 17.7% (inactive); in assay [16] it was 95.6% (inactive) and 23.5% (inactive); in assay [17], 55.5% (inactive); in [18], 99.2% (inactive) and 19.7% (inactive).

With `O=C1CCCCN1CCCCC#Cc1cccc(C#Cc2cccnc2)c1`, the growth in assay [1] was -46.3% (active); in assay [2], 49.7% (inactive); in [3], 89.2% (inactive); in assay [4], 101% (inactive); in assay [5], 93.8% (inactive); in assay [6] it was 109% (inactive). The growth was 79.4% (inactive) in assay [7]; 89.7% (inactive) in assay [8]; 88% (inactive) in assay [9]; 72.7% (inactive) in [10]; 84.1% (inactive) in assay [11]; 265% (inactive) in [12]. The growth was 84.6% (inactive) in [13]; 101% (inactive) in [14]; 101% (inactive) in assay [15]; 141% (inactive) and 39.7% (inactive) in assay [16]; 77.2% (inactive) in [17]; 73.6% (inactive) in assay [18].

Turning to `CC(C)(C)c1cc(NC(=O)Nc2ccc(-c3cn4c(n3)sc3cc(OCCN5CCOCC5)ccc34)cc2)no1`, the growth in [1] was 9.24% (active) and 1.25% (active); in [2], -11% (active) and 22.8% (inactive); in assay [3], 13.2% (inactive) and -9.65% (active); in [4], 56% (inactive) and 60.8% (inactive); in assay [5], 59.3% (inactive) and 3.54% (active); in [6] it was 45.4% (inactive) and 27.9% (inactive). In addition, the growth in [7] is 48.3% (inactive) and 37.5% (inactive); in [8] it was -43.2% (active) and 38.5% (inactive); in assay [9], -2.54% (active); in assay [10], 51.5% (inactive) and 23.2% (inactive); in [11], -33% (active) and -23.2% (active); in [12], 4.32% (active) and 9.08% (active). The growth in [13] was 65.1% (inactive) and 31.5% (inactive); in [14], 49.9% (inactive) and 21.1% (inactive); in assay [15], 9.99% (active) and 22.3% (inactive); in [16], 8.69% (active) and 14.3% (inactive); in assay [17], 39.1% (inactive) and 56.4% (inactive); in assay [18], 13.7% (inactive) and 9.16% (active).

For the compound `O=C(O)C1C2CCC1C(O)C2` (stereo unspecified), the growth is 96.2% (inactive) and 88.2% (inactive) in assay [1]; 104% (inactive) and 90.5% (inactive) in assay [2]; 100% (inactive) and 98.1% (inactive) in assay [3]; 96.5% (inactive) and 96.2% (inactive) in assay [4]; 106% (inactive) and 108% (inactive) in assay [5]; 105% (inactive) and 98.8% (inactive) in assay [6]. In addition, the growth in assay [7] was 124% (inactive) and 112% (inactive); in assay [8], 108% (inactive) and 96.9% (inactive); in assay [9], 110% (inactive) and 109% (inactive); in assay [10], 96.7% (inactive) and 98.2% (inactive); in assay [11], 92.3% (inactive) and 97.4% (inactive); in assay [12], 98.2% (inactive) and 97.1% (inactive). Further, the growth in assay [13] is 106% (inactive); in assay [14], 107% (inactive) and 113% (inactive); in assay [15], 92% (inactive) and 97.8% (inactive); in [16], 100% (inactive) and 101% (inactive); in assay [17], 99.9% (inactive) and 101% (inactive); in assay [18], 107% (inactive) and 98.7% (inactive).

With `O=C1C=C(Nc2ccccc2)c2ncccc2C1=O`, the growth in assay [1] was -28.2% (active); in assay [2] it was -40.7% (active); in assay [3], -92.7% (active); in [4] it was -90.3% (active); in [5] it was -95.2% (active); in assay [6] it was -91.1% (active). For the same compound, the growth in assay [7] was -66.7% (active); in assay [8] it was -74.6% (active); in assay [9], -8.31% (active); in [10], -24.8% (active); in assay [11] it was -48.3% (active); in assay [12] it was -94.4% (active). In addition, the growth in assay [13] was -95.3% (active); in [14] it was -70.6% (active); in assay [15], -52.2% (active); in [16] it was -87.9% (active); in [17], -89.1% (active); in assay [18], -67.3% (active).
